A selection: hits, their analogues and other compounds. The true share with any hit is near 1.6%.
CendR NRP1 mod: NRP-1/CendR interaction modulation; O14786; hit rate 0.85% among 360,000; AID 602438; FAM-RPARPAR peptide binding to NRP-1, fluorescence polarization; inhibition, % at 25 µM;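 active = inhibition or corrected inhibition above about 18%, plus a signal ratio from 0.5 to 1.5, limit read from the data, passing the limit was not always enough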
Target sequence (O14786 whole entry, looked up): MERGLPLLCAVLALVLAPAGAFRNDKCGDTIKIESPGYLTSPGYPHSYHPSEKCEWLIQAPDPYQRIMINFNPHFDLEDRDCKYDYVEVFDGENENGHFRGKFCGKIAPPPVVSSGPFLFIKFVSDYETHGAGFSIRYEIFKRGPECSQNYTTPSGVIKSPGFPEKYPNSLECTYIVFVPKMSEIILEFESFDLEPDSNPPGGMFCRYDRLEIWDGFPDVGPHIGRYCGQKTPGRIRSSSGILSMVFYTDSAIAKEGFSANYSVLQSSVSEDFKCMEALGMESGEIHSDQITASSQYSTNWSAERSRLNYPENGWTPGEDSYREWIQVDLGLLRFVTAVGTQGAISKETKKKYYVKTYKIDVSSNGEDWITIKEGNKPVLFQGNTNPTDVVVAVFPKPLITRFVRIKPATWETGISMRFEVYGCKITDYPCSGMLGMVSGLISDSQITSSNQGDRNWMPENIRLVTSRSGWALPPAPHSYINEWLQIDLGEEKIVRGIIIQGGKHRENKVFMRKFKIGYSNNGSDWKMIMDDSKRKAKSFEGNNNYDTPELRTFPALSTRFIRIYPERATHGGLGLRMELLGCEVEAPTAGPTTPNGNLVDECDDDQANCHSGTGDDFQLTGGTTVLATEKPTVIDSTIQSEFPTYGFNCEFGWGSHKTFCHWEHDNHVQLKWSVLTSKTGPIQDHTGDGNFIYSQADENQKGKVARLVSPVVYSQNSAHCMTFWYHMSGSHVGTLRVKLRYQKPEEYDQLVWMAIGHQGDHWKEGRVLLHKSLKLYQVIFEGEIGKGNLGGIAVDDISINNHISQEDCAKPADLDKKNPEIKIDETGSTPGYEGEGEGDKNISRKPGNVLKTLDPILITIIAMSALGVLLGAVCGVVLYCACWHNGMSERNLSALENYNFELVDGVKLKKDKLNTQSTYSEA
VLA-4 inh: inhibition in a human VLA-4 binding assay | AID 2557 | hit rate 0.2% among 330,000 | inhibition, % (about 7 µM as worked out from the volumes in the protocol) | P13612 | VLA-4 expressing cells, ligand binding flow cytometry; in the data active = inhibition above about 50%
PKA-R1A act: activators of PKA-R1A complex | P00514+P68181 | PKA-R1A dissociation, Cy5-IP20 fluorescence polarization; scaled: DMSO 0%, 113 µM cGMP 100% | activation, % at 11.4 µM | hit rate 0.083% among 340,000;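 active = percent activation above the mean of all tested compounds plus 3 SD, cut at about 19% in these data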;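 note: higher means more PKAc released from R1A so a rise in polarization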
ATG4B inhibitor: blocks human ATG4B protease cleavage of LC3 substrate; Q9Y4P1; ATG4B cleavage of LC3-PLA2, NBD-HPC fluorescence, 1 h; AID 504462; hit rate 0.51% among 340,000; inhibition, % at 8.33 µM; in the data active = inhibition above about 40%
PKA-R2B activ: activators of human PKA-R2B complex; PKA-R2B holoenzyme dissociation, Cy5-IP20 fluorescence polarization; R2B truncated from residue 108, S112A mutant; 0% DMSO only, 100% 113 µM cGMP; activation, % at 11.4 µM; hit rate 0.079% among 340,000; AID 504700;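 active = activation above a cutoff set at the mean over all compounds plus 3 SD, cut at about 18% in these data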;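 note: higher means more holoenzyme dissociation and a rise in polarization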
An asterisk follows results filed as active; nt = no result given.

SMILES	CendR NRP1 mod	VLA-4 inh	PKA-R1A act	ATG4B inhibitor	PKA-R2B activ
CN(C(=O)COC(=O)CSc1ccccc1)c1c(N)n(Cc2ccccc2)c(=O)[nH]c1=O	8	nt	-6	nt	-4
CC(C)N1CCc2c(sc(NC(=O)CCS(=O)(=O)c3ccccc3)c2C(N)=O)C1	25*	18	-6	-2	-1
Cc1cc(NC(=O)CCC(=O)N(c2ccccc2)C(C(=O)NC2CCCC2)c2ccccc2)no1 (stereo not drawn)	-7	16	0	5	-9
COc1ccc(S(=O)(=O)N2CCN(Cc3cccc([N+](=O)[O-])c3)CC2)cc1	20*	-3	-8	-6	-12
Cn1c2ccccc2c2c(C(=O)N3CCN(c4ccccn4)CC3)cn(C3CCCC3)c(=O)c21	38*	-1	6	-12	1
CC(=O)c1cc(C(=O)N2CCCC(C(=O)c3ccc(Cl)cc3)C2)cs1 (stereo not drawn)	4	-5	-1	8	1
Nc1sccc1C(=O)N1CCN(c2ccccc2)CC1	-4	nt	nt	nt	nt
CCCCNC(=O)c1nc(-c2cc3ccccc3[nH]2)oc1-c1ccccc1	-4	nt	nt	nt	nt
O=C(Cn1c(=O)oc2cccnc21)Nc1ccccc1Oc1ccc(Cl)cc1Cl	nt	8	nt	-6	nt
CCc1cccc(NC(=O)CCCn2nc(CC)n3c(cc4occc43)c2=O)c1	-3	0	-9	-5	9
COc1ccc2cc(C3=CC(=O)CCC3)ccc2c1	28*	nt	-9	-12	-9
COc1ccc(C)cc1NS(=O)(=O)c1ccc(Cl)nc1	2	6	2	3	8
O=c1oc2c3c4c(cc2s1)CCCN4CCC3	36*	-12	-4	4	-3
COc1ccccc1Cc1c(-c2cccc(Cl)c2)nc2ccc(Br)cn12	-71	nt	nt	nt	nt
CN1C(=O)[C@H]2[C@@H](/C=C/c3ccccc3)N3C(=O)CN(CC4CC4)C(=O)[C@@]3(C)[C@H]2C1=O	4	5	3	7	4
COCc1cccc(-c2csc(C(C)(O)c3ccccc3)n2)c1 (stereo not drawn)	41*	nt	nt	nt	nt
O=C(Nc1ccccc1)c1sc(N2CCOCC2)nc1-c1ccccc1	1	12	2	16	8
Oc1ccccc1/C=N/c1c(-c2ccco2)nc2ccccn12	5	-27	4	-16	7
Cc1ccc(-c2nn3cnnc3c3ccccc23)cc1	8	0	6	3	5
Nc1ncnc2c1ncn2C1OC(CO)C2OC21 (stereo not drawn)	24*	nt	nt	nt	nt
CC1(C)OC(=O)C=C[C@]2(C)[C@H]3CC[C@@]4(C)[C@H](C(=O)O)OC(=O)[C@H]5O[C@]54[C@]3(C)C(=O)C[C@@H]12	22*	0	-6	9	2
Cn1nc2c(c1C(=O)N1CCCC(C(=O)c3cc(F)ccc3F)C1)CCCC2 (stereo not drawn)	53*	8	-14	-2	-9
CC(NS(=O)(=O)c1cn(C)c(=O)n(C)c1=O)c1ccccc1 (stereo not drawn)	26*	-5	4	3	-1
Cc1cc2nc(-c3nnnn3C3CCCCC3)c(=O)[nH]c2cc1C	-1	nt	nt	nt	nt
CCC1C(=O)Nc2ccccc2N1C(=O)COc1ccccc1 (stereo not drawn)	26*	-5	5	0	1
SMILES	CendR NRP1 mod	VLA-4 inh	PKA-R1A act	ATG4B inhibitor	PKA-R2B activ
CC(OC(=O)c1ccc(=O)n(Cc2ccccc2)n1)C(=O)Nc1cccc(Cl)c1 (stereo not drawn)	17*	14	-7	-5	-10
COc1ccccc1Nc1ccc2c(O)cc(S(=O)(=O)O)cc2c1	71*	nt	-2	19	6
CCCn1nnnc1SCC(=O)N1C(C)CCCC1C (stereo not drawn)	22*	10	-5	-5	0
CC(C)Cn1cnc2c1c(=O)n(CC(=O)NC(=O)NC(C)(C)C)c(=O)n2Cc1ccccc1	18*	-3	6	-8	5
O=C(O)c1ccc2c(c1)[C@@H]1C=CC[C@@H]1[C@H](c1ccccn1)N2	32*	-7	-14	11	-2
Cc1ccc(OCCNc2ccc(S(=O)(=O)N3CCCC3)cn2)cc1	1	nt	7	-9	9
Cc1ccc(NC(=O)COC(=O)CCc2c(C)nc3ncnn3c2C)cc1C	24*	-13	-3	-8	-2
COc1ccc(S(=O)(=O)N(C)c2ccc(C(=O)NCc3ccco3)cc2)cc1OC	16	0	7	11	-5
O=C(NC1CCS(=O)(=O)C1)C1CCCC1 (stereo not drawn)	10	4	1	-2	-12
COC(=O)CCCC1=CC2=C(c3ccccc3)C(=O)C(C)(OC(=O)C3CCCC3)C(=O)C2=CN1CC(C)C (stereo not drawn)	28*	-2	0	-1	-16
N#Cc1ccc(Nc2nc(-c3ccc(O)cc3O)cs2)cc1C(F)(F)F	-12	0	-5	41*	-4
Oc1ccc2[nH]cnc2c1CN1CCCCC1	25*	-9	2	-5	8
COc1ccc(C(=O)Nc2n[nH]c(-c3ccncc3)n2)cc1	26*	10	2	4	0
Cc1cc(C)n2nc(C(=O)N3CCCC(Nc4ccc(C(C)C)cc4)C3)cc2n1 (stereo not drawn)	7	8	-10	26	2
COc1ccc(OC)c(NC(=O)Nc2cnccn2)c1	-4	2	2	-1	-4
COCCCNC(=S)N1CCCN(c2nc3c(C)c(C)ccc3cc2C#N)CC1	8	-6	-12	-9	-6
COc1ccccc1Nc1cc(C(=O)N2CCc3ccccc3C2)c2ccccc2n1	nt	-4	nt	nt	nt
CCOc1ccc(NC(=O)COc2ccc(C(=O)NC(C)c3ccc(S(N)(=O)=O)cc3)cc2OC)cc1 (stereo not drawn)	12	11	-12	-18	0
COCCNC(=O)C1Cc2cc(S(=O)(=O)N3CCCC3)ccc2N1C(C)=O (stereo not drawn)	24*	7	-7	8	-8
CC1CC(C)CN(CCCNC(=O)CN2C(=O)CSc3ccc(S(=O)(=O)N4CCOCC4)cc32)C1 (stereo not drawn)	19*	11	0	-5	-1
CCC1(C)CC(c2nc(-c3ccc(OC)cc3)cs2)CCS1 (stereo not drawn)	32*	9	-2	-6	3
O=C(CC1CCCCC1)Nc1ccccc1-c1ccccc1	3	2	-2	40	4
CC1CCCCN1S(=O)(=O)c1ccc2[nH]c(=O)cc(C(=O)NCCCN3CCCCCC3)c2c1 (stereo not drawn)	4	-7	2	-9	-11
Cc1ccc2oc(C(=O)NCC3CCOCC3)c(C)c2c1	26*	1	-4	-3	-4
CCCCC(C(=O)O)C(C)CC(=O)Nc1ccn(-c2ccccc2)n1 (stereo not drawn)	45*	3	1	1	4

Source: PubChem BioAssay (several laboratories)
